Screens (PubChem BioAssay)
Cav32 inh – Cav3.2 calcium influx blockers – cell-based, Fluo-4 calcium fluorescence, FDSS, MLSMR library, primary screen | Voltage-dependent T-type calcium channel subunit alpha-1H (Homo sapiens), O95180 | Cav3.2-expressing cells; active compounds read low | B-score at 10 µM | actives 4% (n = 100,000) | AID 449739, 2010;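 active = single-dose well whose peak fluorescence ratio is a statistical outlier from its plate by either plate-standardised score or position-corrected B-score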
CYP2C9 act – human CYP2C9 activators, primary screen, biochemical, luminescence | recombinant CYP2C9, luciferin-H conversion; active compounds read high; factor 1 = untreated enzyme, 0 = blocked | activation factor at 5 µM | actives 1.4% (n = 96,000) | AID 1024, 2008;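 active = activation factor of 2 or more for CYP2C9 at a 5 µM dose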;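 note: 0 = sulfaphenazole-blocked wells and 1 = vehicle-only wells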
CYP2C19 inh – blockers of cytochrome P450 2C19 activity – biochemical, luminescence, ADME assay, primary screen; CYP2C19 Supersomes, luciferin-H EGE luminescence, 30 min; inhibition, % at 5 µM; actives 21% (n = 96,000); AID 778, 2007;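 active = CYP2C19 inhibition above a set limit at 5 µM in the primary screen, cut at about 50% in these data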;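 note: plate controls were negative control wells for no effect and 2.5 mM tranylcypromine positive control for full effect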
Target sequence (P33261 whole entry, looked up): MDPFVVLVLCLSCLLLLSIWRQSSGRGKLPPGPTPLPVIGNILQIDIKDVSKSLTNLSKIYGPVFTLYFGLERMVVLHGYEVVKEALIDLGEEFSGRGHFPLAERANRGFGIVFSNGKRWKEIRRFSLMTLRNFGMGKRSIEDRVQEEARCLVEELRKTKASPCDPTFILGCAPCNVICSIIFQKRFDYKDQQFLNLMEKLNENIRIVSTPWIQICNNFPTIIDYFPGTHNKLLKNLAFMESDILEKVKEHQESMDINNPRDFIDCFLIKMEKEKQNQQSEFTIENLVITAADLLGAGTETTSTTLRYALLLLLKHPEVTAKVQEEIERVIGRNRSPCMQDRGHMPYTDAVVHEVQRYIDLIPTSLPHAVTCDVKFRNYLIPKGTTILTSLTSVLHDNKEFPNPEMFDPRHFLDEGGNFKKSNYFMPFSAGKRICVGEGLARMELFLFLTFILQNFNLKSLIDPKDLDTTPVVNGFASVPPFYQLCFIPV
CYP2C19 act – human CYP2C19 activators, primary screen, biochemical, luminescence; Cytochrome P450 2C19 (Homo sapiens), P33261; recombinant CYP2C19, luciferin-H EGE luminescence; active compounds read high; 0 = fully inhibited enzyme, 1 = untreated enzyme; activation factor at 5 µM; 96,000 tested, under 10 active;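 active = activation factor of at least 2 at 5 µM in the primary screen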;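 note: 0 = wells with 2.5 mM tranylcypromine and 1 = vehicle-only wells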
CYP2C9 inhib – blockers of cytochrome P450 2C9 activity – biochemical, luminescence, ADME assay, primary screen | P11712 | AID 777, 2007 | actives 20% (n = 96,000) | CYP2C9 Supersomes, luciferin-H conversion | inhibition, % at 5 µM;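 active = blocking of liver enzyme CYP2C9 beyond about 50% at 5 µM, limit read from the data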
* hit, by the source's call; x = not tested or not shown. This is a sample that favours compounds with a hit; in the whole collection about 27% have one here.

SMILES | Cav32 inh | CYP2C9 act | CYP2C19 inh | CYP2C19 act | CYP2C9 inhib
CC(=O)c1cccc(NC(=O)N2CCCC2C(=O)NC2CCCCC2)c1 (stereo not given) | 0.0305 | 0.8 | 19.6 | 0.8 | 22.0
COc1ccc(CCSc2nnc(C3CCCCC3)n2N)cc1 | -0.0635 | 0.5 | 57.5* | 0.4 | 51.9*
C/C(=N\NC(=O)c1c(Cl)c(C)nn1C)c1cccc(NC(=O)COc2ccc(Cl)cc2)c1 | 0.038 | 0.6 | 34.5 | 0.7 | 40.5
CC1(C)Cc2ccccc2-c2nnc(SCC(=O)N3CCN(c4ccccc4)CC3)n21 | -0.852 | 0.4 | 79.9* | 0.2 | 61.6*
OC(CNCc1ccco1)Cn1c2ccccc2c2ccccc21 (stereo not given) | -2.32 | 0.7 | 64.9* | 0.4 | 32.2
O=C(Nc1cc(Cl)cc(Cl)c1)c1cccc(OC(F)F)c1 | -0.155 | 0.7 | 16.3 | 0.8 | 33.9
COc1ccccc1N(CC(=O)NCc1ccccc1)C(=O)CCC(=O)Nc1ccccn1 | 0.461 | x | x | x | x
CC(C)CN(CCC(=O)O)CC(C)C | 2.1 | 0.8 | -26.6 | 1.3 | 21.6
O=C1CC(c2ccccc2)Cc2nc3ncnn3cc21 (stereo not given) | -0.105 | 0.9 | 98.9* | 0 | 6.9
COc1cccc(C2CC(=O)NC(SC)=C2C#N)c1 (stereo not given) | x | 0.4 | 63.9* | 0.4 | 62.3*
O=C(c1ccccc1)n1c(=S)nc2ccccn21 | 0.452 | 0.6 | 79.0* | 0.2 | 37.9
COC(=O)C[C@H]1c2ccccc2S(=O)(=O)N1C(C)C | -0.744 | x | x | x | x
CCOc1ccc(-c2nnc3ccc(SCc4ccc(C(=O)OC)o4)nn23)cc1 | -0.78 | 0.1 | 64.7* | 0.4 | 85.1*
CCOCc1nc(C)c(Cl)c(NS(=O)(=O)c2ccc(N)cc2)n1 | 0.57 | 0.8 | -3.7 | 1 | 23.7
COc1ccc(/C=N/n2c(SC)nnc2-c2ccccc2)cc1C | -1.62 | 0.7 | 54.1* | 0.5 | 32.3
NC(=O)c1nn(-c2ccccc2)c(=O)cc1O | 1.15 | 1.1 | -7.6 | 1.1 | -6.5
C=C(C)CSc1nnc2n(Cc3ccccc3)c(=O)c3c4c(sc3n12)CCC4 | x | 1 | 34.9 | 0.7 | -3.0
CCCC(=O)N(Cc1cc2ccccc2[nH]c1=O)c1ccccc1OC | -0.335 | 0.1 | 64.8* | 0.4 | 86.9*
CC1(C)NC(=O)N(CC(O)COc2ccc(-c3ccccc3)cc2)C1=O (stereo not given) | 0.253 | 0.9 | 44.5 | 0.6 | 12.7
CCCCC1CC1C(=O)Nc1ncc2c(n1)CC(C)(C)CC2=O (stereo not given) | -0.492 | 0.8 | 14.1 | 0.9 | 19.3
CCC1Sc2ccccc2N(CC(=O)NCCC2=CCCCC2)C1=O (stereo not given) | -5.8* | 0.7 | 19.2 | 0.8 | 28.4
O=C(O)Cn1nnnc1SCC(=O)Nc1ccc(OC(F)(F)F)cc1 | 0.285 | 1.1 | -17.9 | 1.2 | -14.2
Cc1noc(/C=C/N(C)C)c1S(=O)(=O)N1CCCC(C(=O)NC2CCCCC2C)C1 (stereo not given) | x | 0.5 | 14.9 | 0.9 | 47.1
Cc1cc(Cl)c(OCCCNCc2ccccc2)c(Br)c1 | -2.63 | 1 | 56.6* | 0.4 | -4.3
O=C(CSc1ncnc2c1oc1ccccc12)NCc1ccco1 | -0.167 | 0.4 | 17.3 | 0.8 | 59.8*
SMILES | Cav32 inh | CYP2C9 act | CYP2C19 inh | CYP2C19 act | CYP2C9 inhib
O=C(CN1CCC(Cc2ccccc2)CC1)NC(=O)NCc1ccco1 | -2.59 | 1 | 57.8* | 0.4 | 0.1
O=C(O)CCC(=O)Nc1ccc(C(=O)OC2CCCCC2)cc1 | 0.247 | 0.9 | 15.1 | 0.8 | 12.9
Cc1ccc(C(=O)Nc2ccc3c(c2)OCO3)cc1S(=O)(=O)N1CCCC1 | -0.441 | 0.4 | 45.5 | 0.5 | 58.2*
CCOC(=O)C(CC)n1cnc2c(oc3ccccc32)c1=O (stereo not given) | -0.807 | 0.8 | 14.0 | 0.9 | 19.5
O=C(CCCn1c(SCC(=O)c2ccc(Cl)cc2)nc2ccccc2c1=O)NCc1ccco1 | -0.401 | 0.5 | 18.8 | 0.8 | 54.5*
Cc1ccc(S(=O)(=O)NNC(=O)c2snnc2C)cc1 | 0.00898 | 0.9 | -9.5 | 1.1 | 8.7
CCOC(=O)CN1C(=O)C(O)(CC(=O)c2ccc3c(c2)CCCC3)c2ccccc21 (stereo not given) | -7.26* | x | x | x | x
CCOC(=O)C1=C(CSc2nc(C)ccc2C#N)OC(N)=C(C#N)C1c1cccc(OC)c1OC (stereo not given) | -0.63 | 0 | 96.8* | 0 | 96.8*
